# Measured values taken from PubChem BioAssay (NCATS).
# A number with no mark means an inactive call. Records with an inconclusive call do not appear. A call without a number means that no potency is given here. Active and inactive are the calls of the source. Calls follow the shape of the dose curve; as a rule, active = well fitted curve in the direction sought with a large enough effect; inconclusive = small, poorly fitted or top-dose-only effect, or another doubt; inactive = no such curve, though single readings can be large; an effect the other way counts as inactive or inconclusive.
# Legend:
# [1] = biological target: Glutathione peroxidase 1 (Homo sapiens) (UniProt P07203); assay: Primary qHTS Assay for Inhibitors of Recombinant Selenoprotein Glutathione Peroxidase 1 (GPX1) (AID 1845191); also: nearly all actives have a fitted effect of over 65% in size
# Glutathione peroxidase 1 (Homo sapiens), sequence (P07203 whole entry, looked up): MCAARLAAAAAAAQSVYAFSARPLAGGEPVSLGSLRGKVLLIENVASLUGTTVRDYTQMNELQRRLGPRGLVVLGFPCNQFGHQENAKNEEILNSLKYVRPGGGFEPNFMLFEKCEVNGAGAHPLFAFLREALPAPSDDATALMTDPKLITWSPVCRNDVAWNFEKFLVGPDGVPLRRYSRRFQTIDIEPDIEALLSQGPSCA
# Summary of the method: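 GPX1 10 nM, GR 100 nM, GSH 1 mM, NADPH 0.5 mM, CHP 0.5 mM (final). 30-min cpd preincubation, RT. Ex340/Em450 read t=0, t=15 min.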
# [2] = biological target: Phospholipid hydroperoxide glutathione peroxidase GPX4 (Homo sapiens) (UniProt P36969); assay: Primary qHTS Assay for Inhibitors of Recombinant Selenoprotein Glutathione Peroxidase 4 (GPX4) (AID 1845192); also: nearly all actives have a fitted effect of over 65% in size; as to activity change, negative = inhibition: series mostly up to about 50 µM
# Phospholipid hydroperoxide glutathione peroxidase GPX4 (Homo sapiens), sequence (P36969 whole entry, looked up): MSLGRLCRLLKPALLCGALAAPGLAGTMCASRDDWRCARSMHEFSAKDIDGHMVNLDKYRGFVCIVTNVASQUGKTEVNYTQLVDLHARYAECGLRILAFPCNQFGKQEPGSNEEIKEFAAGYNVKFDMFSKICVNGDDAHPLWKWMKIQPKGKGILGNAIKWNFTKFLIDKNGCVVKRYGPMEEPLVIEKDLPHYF
# Summary of the method: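 qHTS, GR-coupled: GPX4 200 nM + cpd 30 min RT → GSH 1 mM, NADPH 0.5 mM, GR 100 nM → CHP 0.5 mM start; fluor 340/450 at t0 and t15 min; no-enzyme wells as control.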
# [3] = biological target: Luciferin 4-monooxygenase (Photinus pyralis) (UniProt P08659); assay: Primary firefly luciferase (FLuc) qHTS assay for identification of artifact compounds. (AID 1845220); also: nearly all actives have a fitted effect of over 60% in size; as to activity change, negative = inhibition: series mostly up to about 54 µM
# Summary of the method: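 Reaction readout was CCD-imaged luminescence, taken 5 min after adding 10 nM purified firefly enzyme to compound-treated wells holding 10 uM luciferin and ATP in pH 7.6 buffer.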
# [4] = Primary fluorescence-based thiol-reactive (MSTI) qHTS assay for identification of artifact compounds. (AID 1845221); also: nearly all actives have a fitted effect of over 65% in size; also: potency is read from the fitted curve at half-maximal effect;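 as to activity change, negative = thiol reactive: series mostly up to about 54 µM; thiol-reactive compounds lower the probe fluorescence signal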
# Summary of the method: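 Probe: MSTI 4 uM, PBS pH 7.4, 2% DMSO. Incubation 1 h, RT, light-protected. Readout fluorescence 525/598 nm.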
# [5] = test system: Nanoluciferase (engineered Oplophorus gracilirostris luciferase); assay: Primary Nanoluciferase (NLuc) qHTS assay for identification of artifact compounds. (AID 1845222);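 also: NLuc secreted into diluted conditioned medium of S16 cells; series mostly up to about 54 µM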
# Summary of the method: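 Concentration-response data were obtained by luminescence after 5 min with Nano-Glo substrate at 1:100. The enzyme was diluted S16 NLuc-expressing cell medium, preincubated with compound for 15 min at RT. Curves were fitted with a 4-parameter Hill model.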
# [6] = Primary redox qHTS assay for identification of artifact compounds. (AID 1845223)
# Summary of the method: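 Redox-cycling detection via DTT (250 uM final) oxidation coupled to Amplex Red (25 uM)/HRP (250 mU/mL) in HBSS. 15 min preincubation plus 30 min after DTT, room temperature. Ex/Em 525/598 nm; 4-parameter Hill fit against DMSO and 10 uM DA3003.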
Structure (SMILES),Potency [1],Potency [2],Potency [3],Potency [4],Potency [5],Potency [6],"activity change, negative = inhibition [3]","activity change, negative = thiol reactive [4]","activity, negative = inhibition [5]",redox activity (% of DA3003) [6]
CCCCc1c(-c2ccc(OC)cc2)[nH]c2nccnc12,inactive,inactive,inactive,inactive,inactive,inactive,,,,
COCCNCc1ccc(-c2cc3nccc(Oc4ccc(NC(=O)C5(C(=O)Nc6ccc(F)cc6)CC5)cc4F)c3s2)nc1,inactive,inactive,inactive,inactive,inactive,inactive,,,,
COc1cc2nc(C3CC3)nc(N3CCN(c4ccccc4OC)CC3)c2cc1OC,inactive,inactive,inactive,inactive,inactive,inactive,,,,
Cc1nc(C#Cc2ccnc(Cl)c2)c(C)n1-c1ccc(F)cc1,inactive,inactive,inactive,inactive,inactive,inactive,,,,
Nc1nc(O)c(C2=C3C(=Nc4ccccc43)C(=O)NCC2)[nH]1,inactive,inactive,inactive,inactive,inactive,inactive,,,,
Nc1nc2c(c(N3CC[C@@H](N)C3)n1)CCCc1ccccc1-2,inactive,inactive,inactive,inactive,inactive,inactive,,,,
COc1ccc(C2(CNC(=O)c3ccc(NC(=O)c4ccco4)cc3)CCOCC2)cc1,inactive,inactive,inactive,inactive,inactive,inactive,,,,
CC(C)/C=C1\NC(=O)C(C(C)C)n2c1nc1ccccc1c2=O (stereo unspecified),inactive,inactive,inactive,inactive,inactive,inactive,,,,
CCC(C)C(=O)OC12C(OC(C)=O)C(C)C3(O)C(C=C(CO)CC4(O)C(=O)C(C)=CC43)C1C2(C)C (stereo unspecified),inactive,inactive,inactive,inactive,inactive,inactive,,,,
C/C=C/C1=CC2=C(CO1)C(=O)C(C)(OC(=O)c1c(C)cc(O)cc1OC)C(O)C2 (stereo unspecified),inactive,inactive,inactive,inactive,inactive,inactive,,,,
CC(C)S(=O)(=O)NC[C@H](C)c1ccc(-c2ccc(CCNS(C)(=O)=O)cc2)cc1,inactive,inactive,inactive,inactive,inactive,inactive,,,,
CC(=O)OC1[C@H]2[C@@H](C[C@@H](C)[C@@H]3C=CC(=O)[C@@]13C)OC(=O)[C@@H]2C (stereo partly specified),inactive,inactive,inactive,23.8 µM (active),inactive,inactive,,,,
CN(C)N(C)C(=O)[C@@]1(Cc2ccccc2)CCCN(C(=O)[C@@H](Cc2c[nH]c3ccccc23)NC(=O)C(C)(C)N)C1,inactive,inactive,inactive,inactive,inactive,inactive,,,,
OC[C@H]1O[C@@H](OC/C=C/c2ccc(O)cc2)[C@H](O)[C@@H](O)[C@@H]1O,inactive,inactive,inactive,inactive,inactive,inactive,,,,
C1=Cc2ccccc2C(=C2CCN(CCCCc3nn[nH]n3)CC2)c2ccccc21,inactive,inactive,inactive,inactive,inactive,inactive,,,,
CCC(C)CNCC(=O)N1CCC2SC=CC2C1COc1cccc(C)c1 (stereo unspecified),inactive,inactive,inactive,inactive,inactive,inactive,,,,
CC1(C)CCC2(C(=O)OC3OC(COC4OC(CO)C(O)C(O)C4O)C(O)C(O)C3O)CCC3(C)C(=CCC4C5(C)CCC(OC6OCC(O)C(O)C6O)C(C)(C)C5CCC43C)C2C1O (stereo unspecified),inactive,inactive,,,,,0.58% [at 11.6 µM],122% [at 11.5 µM],-1.73% [at 11.6 µM],18.7% [at 11.5 µM]
O=C(NCCCc1ccccc1)c1cccc(-c2cc(O)c3ncccc3c2)c1,inactive,inactive,inactive,inactive,inactive,inactive,,,,
Cc1ccc(C)c(NS(=O)(=O)c2cc(C(=O)Nc3ccccc3-c3ccccc3)ccc2C)c1,inactive,inactive,inactive,inactive,inactive,inactive,,,,
O=C(NC1CCC1)c1ccc(C#Cc2cccc(F)c2)nc1,inactive,inactive,inactive,inactive,inactive,inactive,,,,
OC(CC1c2ccccc2-c2cncn21)C1CCCCC1 (stereo unspecified),inactive,inactive,inactive,inactive,inactive,inactive,,,,
